The whole screen tested about 350,000 compounds, of which about 1,300 (0.37%) were called active.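 Rule for the calls: active = mean added fluorescence quench of at least 8% versus neutral control, with both replicates also reaching 8%; inconclusive = only one of the mean or replicate conditions met; inactive = mean below 8% and not both replicates reaching 8%.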 The entries come from a sample that favours actives as a whole.

The nature of the assay: F508del CFTR correction, initial screen, CFBE line, single point (AID 720511).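 Note: cells transiently co-express mutant CFTR-F508del with the halide-sensitive YFP; corrector assay measuring rescue of mutant channel to the surface after 24 h compound exposure.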 Conditions: CFBE cells, YFP halide quenching, at 7.58 µM, active compounds read high, % fluorescence drop versus neutral controls, stimulated with forskolin plus potentiator P3.
Regarding `CC(C)CC#Cc1cnc2c(c1)C(=O)N([C@@H](C)CO)C[C@H](C)[C@@H](CN(C)S(=O)(=O)c1cn(C)cn1)O2`, the activity (quench increase) was 3.77% (inactive).
As for `CC(=O)N(C)C[C@H]1Oc2ncc(C#Cc3ccccn3)cc2C(=O)N([C@H](C)CO)C[C@@H]1C`, the figure is 0.118% (inactive); as for `O=S(=O)(NCc1ccc(Cl)cc1Cl)c1cccs1`, 0.403% (inactive); as for `COCC(=O)N(C)C[C@@H]1Oc2ncc(C#C[C@H](C)O)cc2C(=O)N([C@@H](C)CO)C[C@@H]1C`, 1.42% (inactive).
`CCc1cc(-c2nnn(CCC3COCCO3)c2CC)ccc1-c1cn(Cc2ccc3ccccc3c2)nn1` (stereo not given): the activity (quench increase) is 8.99% (active).
As for `C[C@@H]1CN([C@@H](C)CO)C(=O)c2cc(NS(C)(=O)=O)ccc2O[C@@H]1CN(C)C`, the figure is 0.661% (inactive); as for `CCNC(=O)C[C@@H]1CC[C@@H](NC(=O)NC2CCCCC2)[C@H](CO)O1`, 3.72% (inactive).
As for `CCCNC(=O)[C@@H]1[C@@H](CO)[C@@H]2Cn3c(cccc3=O)[C@H]1N2C(=O)Nc1cc(F)ccc1F`, the figure is -0.221% (inactive); as for `C[C@H]1CCCCO[C@H](CN(C)Cc2ccccc2)[C@@H](C)CN([C@@H](C)CO)C(=O)c2cc(NC(=O)c3ccccc3)ccc2O1`, -0.952% (inactive).
The result for `CC[N+]1(CC)CC2=Cc3ccccc3CC2C1` (stereo not given) reads 13.8% (active); that for `CCCC#Cc1cnc2c(c1)C(=O)N([C@@H](C)CO)C[C@@H](C)[C@@H](CN(C)Cc1ccccc1F)O2`, 0.509% (inactive).
Consider `NS(=O)(=O)c1ccc(CNC(=O)c2cnccn2)cc1`, for which the activity (quench increase) was 3.51% (inactive).
The result for `O=C(C1CC1)N1CC(=O)N2[C@H](CO)[C@@H](c3ccc(-c4ccccc4F)cc3)[C@@H]2C1` reads 11.5% (active).
As for `C[C@H](CO)N1C[C@H](C)[C@H](CN(C)C(=O)c2cccnc2)Oc2ncc(C3=CCCC3)cc2C1=O`, the figure is -0.608% (inactive).
As for `COc1ccc(NC(=O)C2(C)Cc3c(-c4ccc(C(N)=O)cc4)ccnc3O2)cc1` (stereo not given), the figure is -0.667% (inactive); as for `CN(C)CCN1CCN(c2cc(-c3cccc(Cl)c3)nc3ccnn23)CC1`, -1.38% (inactive); as for `C/C=C/c1ccc2c(c1)O[C@@H](CN(C)C(=O)c1ccccn1)[C@H](C)CN([C@@H](C)CO)S2(=O)=O`, -2.18% (inactive).
For the compound `COc1ccc(NC(=O)N(C)C[C@H]2Oc3cc(C#CCN(C)C)ccc3S(=O)(=O)N([C@@H](C)CO)C[C@@H]2C)cc1`, the activity (quench increase) is -0.575% (inactive).
The result for `O=C(CN1CCOCC1)Nc1cccc([N+](=O)[O-])c1` reads -2.49% (inactive); that for `C[C@H](CO)N1C[C@H](C)[C@@H](CN(C)Cc2ccc(Cl)c(Cl)c2)Oc2ccc(NC(=O)Nc3ccc(C(F)(F)F)cc3)cc2CC1=O`, 12.6% (active); that for `CCCN1[C@H](C(=O)N2CCCCC2)[C@@H](CO)[C@@H]2Cn3c(ccc(-c4ccccc4F)c3=O)[C@@H]21`, 1.6% (inactive).
The result for `C[C@@H]1CN([C@@H](C)CO)S(=O)(=O)c2ccc(C#CCN(C)C)cc2O[C@@H]1CN(C)C(=O)CC1CC1` reads 0.474% (inactive); that for `C[C@H](CO)N1C[C@H](C)[C@@H](CN(C)C(=O)C2CC2)Oc2ncc(-c3cccc(C#N)c3)cc2C1=O`, 0.111% (inactive); that for `CCOC(=O)N1CCN(S(=O)(=O)c2ccc(Br)cc2)CC1`, -1.86% (inactive).
The result for `COc1ccc(/C=C2/CCCc3ccccc3C2=O)cc1` reads 14.3% (active); that for `CCC(=O)c1ccc(OCC(=O)OCC(=O)NC2CCCCCC2)cc1`, 5.07% (inactive); that for `CCCn1nc(C(=O)Nc2ccc3nc(C)sc3c2)c2ccccc2c1=O`, -0.539% (inactive).
For `COc1ccccc1-n1ccnc1SCC(=O)NC(C)(C)C`, the activity (quench increase) was 0.912% (inactive).
The result for `Cc1ccc(NC(=O)CN(C)CC(=O)Nc2cccc(F)c2)cc1[N+](=O)[O-]` reads 1.68% (inactive).
The result for `CC(C)(C)[S@@](=O)N1Cc2cc(C(=O)N3CCOCC3)nc(-c3cccc(-c4ccc(C#N)cc4)c3)c2[C@H]1CCO` reads 1.68% (inactive).
As for `CCOC(=O)C(C)Oc1cccc2c(=O)n(CC(=O)NCCc3ccc(OC)c(OC)c3)ccc12` (stereo not given), the figure is 2.66% (inactive); as for `CC(C)Cc1ccc(-c2cc3nc(NCc4cccc(Cl)c4)ccn3n2)cc1`, 8.67% (active).
In the case of `COc1ccccc1-n1c(CNC(=O)c2ccccc2)nnc1SCC(=O)Nc1nnc(C)s1`, the activity (quench increase) is 2.1% (inactive).
As for `O=C(NCCC1CCCCN1S(=O)(=O)c1cccs1)C(=O)Nc1ccc(F)cc1F` (stereo not given), the figure is 8.8% (active); as for `CC(C)CC#Cc1ccc2c(c1)O[C@@H](CN(C)C(=O)c1ccccn1)[C@@H](C)CN([C@H](C)CO)S2(=O)=O`, 0.306% (inactive).
The result for `COc1ccc(N2CCN(S(=O)(=O)c3ccc4c(c3)NC(=O)C(C)C(=O)N4)CC2)cc1` (stereo not given) reads 0.269% (inactive); that for `CO[C@H]1CN(C)C(=O)c2ccc(NC(=O)c3cccc(F)c3)cc2OC[C@H](C)N(CC2CC2)C[C@@H]1C`, -0.247% (inactive).
With `COc1ccc(C#Cc2ccc3c(c2)[C@]2(C(=O)N3)[C@H](C(=O)N3CCc4cc(OC)c(OC)cc4C3)[C@H]3C(=O)O[C@H](c4ccccc4)[C@H](c4ccccc4)N3[C@@H]2c2ccc(O)cc2)cc1`, the activity (quench increase) is -2.79% (inactive).
The result for `C[C@@H]1CN([C@H](C)CO)C(=O)Cc2cc(NS(=O)(=O)c3ccc(F)cc3)ccc2O[C@H]1CN(C)C` reads -0.0265% (inactive); that for `C/C=C/c1ccc2c(c1)O[C@H](CN(C)C(=O)Nc1ccccc1)[C@H](C)CN([C@@H](C)CO)S2(=O)=O`, -0.894% (inactive); that for `Cc1ccc(S(=O)(=O)N(C)C[C@@H]2Oc3c(NC(=O)Nc4ccc(F)cc4)cccc3C(=O)N([C@H](C)CO)C[C@H]2C)cc1`, 0.333% (inactive).
As to `COc1ccc(NC(=O)N(C)C[C@H]2OCCCC[C@H](C)Oc3ccc(NC(=O)NC4CCCCC4)cc3C(=O)N([C@@H](C)CO)C[C@@H]2C)cc1`, the activity (quench increase) was -0.706% (inactive).
For `Cn1c(Nc2cccc(Cl)c2)nc2ccccc21`, the activity (quench increase) was 0.14% (inactive).
The result for `COC(=O)COc1cccc2c(=O)n(CC(=O)NCCc3ccc(OC)c(OC)c3)ccc12` reads -1.22% (inactive); that for `COc1ccc(S(=O)(=O)N(C)C[C@H]2Oc3ccc(NS(=O)(=O)c4ccc(C)cc4)cc3CC(=O)N([C@@H](C)CO)C[C@@H]2C)cc1`, -1.33% (inactive).
